Peg3 promoter = Peg3 promoter activity inhibition. AID 588405. 1.7% of 360,000 active. HeLa PEG-Prom luciferase reporter, luminescence, overnight. inhibition, % at 20 µM;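 active = inhibition of at least 50% at 20 µM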
LGR2 antag = blocks bursicon-induced cAMP signaling via Drosophila LGR2; 0.35% of 380,000 active; inhibition, % at 9.99 µM; HEK293 LGR2, CRE-luciferase, bursicon-stimulated, 4 h; AID 720647;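 active = drop in luminescence signal, shown as inhibition above about 50% in the replicate tests, limit read from the data, passing the limit was not always enough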;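 also: agonist challenge used bursicon conditioned medium at about half maximal strength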
KKLEB tox = counter-screen for CF NF-kB inhibitors: cytotoxicity; KKLEB CF airway cells viability, ATPlite luminescence, overnight; active compounds read low; cells stimulated with P. aeruginosa culture filtrate; activity change (cytotoxicity), % at 5 µM; 0.36% of 360,000 active;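 active = corrected activity change at or below -50% at 5 µM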
Mdm2-MdmX inh = inhibitors of human Mdm2/MdmX interaction; AID 485346; O15151+Q00987; 3% of 330,000 active; SaOS-2 split-luciferase Mdm2/MdmX complementation, luminescence; inhibition, % at 8 µM;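 active = inhibition of at least 50% at 8 µM in the primary screen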
CF NFkB block = cystic fibrosis NF-kB activation inhibition; KKLEB NF-kB-GFP reporter, PAF-induced, GFP fluorescence overnight; inhibition, % at 5 µM; 0.86% of 360,000 active;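 active = at least 50% inhibition at 5 µM, scaled per plate between neutral and stimulator controls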;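 also: PAF is a Pseudomonas aeruginosa culture filtrate used as stimulus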
HSP90 inh = inhibitors of HSP90 luciferase refolding in rabbit reticulocyte lysate; inhibition, % at 5.6 µM; luciferase refolding luminescence, 3 h; AID 1789; 0.91% of 290,000 active;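 active = inhibition above the screen-wide mean plus 3 SD, computed separately per campaign, cut at about 16% in these data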;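 also: inhibitors lower the luminescence because luciferase stays unfolded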
Mdm2 MdmX conf = confirmation of human Mdm2/MdmX interaction inhibitors; Mdm2-MdmX binding, luminescent assay; 55% of 10,000 active; shares compounds with Mdm2-MdmX inh; inhibition, % at 8 µM; in the data active = inhibition above about 40%
FLuc counter = full-length luciferase inhibition in Mdm2/MdmX counter-screen; inhibition, % at 8 µM; SaOS-2 full-length luciferase counterscreen, luminescence; shares compounds with Mdm2-MdmX inh; AID 504607; 77% of 6,200 active;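 active = mean inhibition at 8 µM reaching about 37%, which flags the compound as non-specific, limit read from the data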;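 also: p53-null SaOS-2 cells with luciferase driven by a doxycycline-inducible promoter; compound on cells about two nights before reading with doxycycline added after day one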
A number is an active result; – = inactive; · = not tested or not shown. In the library only some 3.6% were active in any assay of this set; here they are far more common.

SMILES | Peg3 promoter | LGR2 antag | KKLEB tox | Mdm2-MdmX inh | CF NFkB block | HSP90 inh | Mdm2 MdmX conf | FLuc counter
O=C(COc1ccc(-n2cnnn2)cc1)Nc1cc(Cl)cc(Cl)c1 | – | – | – | 66.7 | – | · | – | ·
Cc1ccc(NC(=O)COc2coc(CN3CCc4ccccc43)cc2=O)cc1Cl | – | – | – | 62 | – | · | – | ·
Cc1cc(Oc2ncccc2[N+](=O)[O-])c2cc(Cl)ccc2n1 | – | – | – | 56 | – | – | – | ·
CO[C@@H]1CN(C)C(=O)c2ccc(NC(=O)Nc3cc(F)ccc3F)cc2OC[C@@H](C)N(C(=O)c2cnccn2)C[C@@H]1C | · | – | · | · | · | · | · | ·
O=C(C[C@H]1CC[C@H](NC(=O)c2cccnc2)[C@H](CO)O1)NCCN1CCCCC1 | · | – | · | · | · | · | · | ·
COc1ccc(OC)c(Nc2nc(-c3c(C)nc4ncccn34)cs2)c1 | – | – | – | 75.6 | – | – | – | 85.2
COc1ccc(NC(=O)Nc2ccc3c(c2)C(=O)N(C)C[C@H](OC)[C@@H](C)CN[C@@H](C)CO3)cc1 | · | – | · | · | · | · | · | ·
Cc1cccc(N2CCN(C(=O)c3c(-c4ccccc4Cl)noc3C)CC2)c1C | – | – | – | 59 | – | – | 76 | 71
COc1cc([N+](=O)[O-])cc(/C=N/NC(=O)Cn2nc(C)cc2C)c1O | – | – | – | 57.4 | – | – | 64.7 | 50.3
COC(=O)c1[nH]c2c(c1C)C(=O)CC(c1cccs1)C2 (stereo unspecified) | – | · | – | 60.3 | – | – | 58.0 | 73.6
COc1ccc(CN(C)C[C@@H]2Oc3ccc(NC(=O)Nc4ccc(F)cc4)cc3CC(=O)N([C@@H](C)CO)C[C@@H]2C)cc1 | · | – | · | · | · | · | · | ·
COc1ccc2c3c([nH]c2c1)[C@@H](CO)N(Cc1nccs1)CC31CN(C(=O)C2CCCC2)C1 | · | – | · | · | · | · | · | ·
C[C@H](NC(=O)[C@H]1N[C@H]2c3ccc(C4=CCCC4)c(=O)n3C[C@H]2[C@@H]1CO)c1ccccc1 | · | – | · | · | · | · | · | ·
CN1C(=O)c2cc(NC(=O)C3CCCC3)ccc2OC[C@H]2O[C@@H](CC(=O)NCc3ccccc3F)CC[C@H]21 | · | – | · | · | · | · | · | ·
CCCCSc1nnc2n(CCc3ccccc3)c(=O)c3c4c(sc3n12)COC(C)(C)C4 | – | · | – | 55.3 | – | – | – | ·
O=C(Oc1ccc2ccc(=O)oc2c1)c1ccc([N+](=O)[O-])cc1 | – | – | – | – | – | – | · | ·
CC1=CC(C)(C)N(C(=O)CCl)c2cc(C)ccc21 | – | – | – | – | – | – | · | ·
COc1ccc(C(NC(=O)c2cc(OC)ccc2OC)c2ccccc2)cc1 (stereo unspecified) | – | – | – | – | – | – | · | ·
CCCCn1c(N)c(N(CC(C)C)C(=O)c2ccc(Br)s2)c(=O)[nH]c1=O | – | – | – | – | – | – | · | ·
COc1cc2c(C(=O)N3CCN(C)CC3)c(C)n(-c3ccccc3)c2cc1Br | – | · | – | – | – | – | · | ·
C/C(=C\c1ccc(N)cc1)c1nc2ccccc2[nH]1 | – | – | – | – | – | – | · | ·
CCNC(=O)[C@H]1[C@H](CO)[C@H]2Cn3c(ccc(-c4ccccc4F)c3=O)[C@@H]1N2CC1CC1 | · | – | · | · | · | · | · | ·
COc1ccc(-n2ncc3c(NCc4ccc5c(c4)OCO5)ncnc32)cc1 | – | · | – | 59.2 | – | – | – | ·
O=S(=O)(Nc1nc2ccccc2nc1Nc1ccc(N2CCOCC2)cc1)c1cc(Cl)ccc1Cl | – | – | – | 68 | – | – | – | 73
O=C(Nc1cccc(/C=C/c2ccccn2)c1)c1ccc(-n2cncn2)c([N+](=O)[O-])c1 | – | – | – | 62.0 | – | · | – | ·
SMILES | Peg3 promoter | LGR2 antag | KKLEB tox | Mdm2-MdmX inh | CF NFkB block | HSP90 inh | Mdm2 MdmX conf | FLuc counter
COc1cc(/C=C2\N=C(c3ccccc3)NNC2=O)cc(OC)c1OC | – | – | – | 61 | – | – | 54 | 64
Fc1ccc2c(Cl)c(-c3nnc(-c4cccs4)o3)sc2c1 | – | · | – | 84.2 | – | – | – | ·
O=C1N/C(=C/c2ccc(Br)s2)C(=O)N1c1ccccc1 | – | – | – | 50.9 | – | – | – | ·
Clc1ccc(C(c2ccccc2)N2CCNCC2)cc1 (stereo unspecified) | – | · | – | 61.8 | – | – | 47.5 | 75.8
O=C(NCc1ccccc1Cl)c1cccc2c1C(=O)c1ccc(-c3ccc(OC(F)(F)F)cc3)cc1S2(=O)=O | – | · | – | 68 | – | · | – | ·
CO[C@@H]1CN(C)C(=O)c2cc(NC(=O)c3cnccn3)ccc2OC[C@H](C)N(C(C)=O)C[C@@H]1C | · | – | · | · | · | · | · | ·
COc1ccc2cc1Oc1ccc(cc1)CC1c3c(cc(OC)c4c3Oc3cc5c(cc3O4)CCNC5C2)CCN1C (stereo unspecified) | 102.0 | · | – | 100.3 | – | – | 99.7 | –
C[C@@H]1CN([C@@H](C)CO)C(=O)c2cc(-c3cccc(F)c3)cnc2O[C@@H]1CN(C)C(=O)c1cnccn1 | · | – | · | · | · | · | · | ·
Cc1cc(C(=O)OCC(=O)Nc2ccc(F)cc2[N+](=O)[O-])c2ccccc2n1 | – | · | – | 52 | – | – | 51 | 100
Cc1ccc(-n2nnnc2SCC(=O)Nc2cccnc2Cl)cc1 | – | – | – | – | – | – | · | ·
CCN(CC)CCNc1ncnc2c1sc1nc(N3CCOCC3)c3c(c12)CCCC3 | 100.5 | – | – | 70.6 | – | – | – | 64.8
COc1ccc2c(c1)[nH]c1c(=O)n(/N=C/c3ccc(OC)c(CN4CCCC4)c3)cnc12 | – | – | – | – | – | – | · | ·
CC1CCc2nc(NC(=O)c3ccc(S(=O)(=O)N4CCCc5ccccc54)cc3)sc2C1 (stereo unspecified) | – | · | – | 58.1 | – | – | – | ·
C[C@@H]1CN([C@H](C)CO)C(=O)c2cc(C#CCN(C)C)cnc2O[C@@H]1CN(C)S(C)(=O)=O | · | – | · | · | · | · | · | ·
O=C(C[C@@H]1C=C[C@H](NC(=O)Nc2cc(F)ccc2F)[C@H](CO)O1)Nc1ccc(-c2ccccc2)cc1 | · | – | · | · | · | · | · | ·
CCOc1ccc(OCCC(=O)OCC(=O)Nc2cc(OCC)c(N3CCOCC3)cc2OCC)cc1 | – | – | – | 50.2 | – | · | 43.6 | 53.7
CCOC(=O)c1sc(=S)n(C)c1NC(=O)c1ccc(C(C)(C)C)cc1 | – | – | – | 61.0 | – | – | – | ·
COc1ccc2nc(C)cc(Nc3ccc(C)cc3)c2c1 | – | – | – | – | – | – | · | ·
CCOc1ccccc1C=C1CCc2ccccc2C1=O | – | – | – | · | – | · | · | ·
CC(OC(=O)/C=C/c1ccc2ccccc2n1)C(=O)Nc1ccc(S(N)(=O)=O)cc1 (stereo unspecified) | – | – | – | 72.4 | – | · | 49.1 | 66.3
